Test results taken from PubChem BioAssay.
Unmarked numbers belong to inactive results. For some assays here: Entries with a potency or affinity are not part of this list. Active and inactive are the calls of the source. Unless noted, the rule behind the calls is not given here.

Tests used:
[1] = antimalarial activity against Dd2 strain (AID 2302;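 active = growth inhibition above 50% at the single 2 µM test dose, taken to imply half-maximal potency below 2 µM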;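 note: 0% = DMSO untreated growth and 100% = chloroquine plus artemisinin killed control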); details: P. falciparum Dd2 in RBCs, LDH growth readout, 72 h; at 2 µM; active compounds read high
[2] = HepG2 cytotoxicity, primary screen, cytotoxicity control for P. falciparum antimalarial project, cell-based, ATP luminescence (AID 2303;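 active = inhibition above 50%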;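 note: 0% = DMSO wells and 100% = digitonin-killed cells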); details: HepG2 viability, 24-48 h, at 10 µM, active compounds read high
[3] = target: L-lactate dehydrogenase (Plasmodium falciparum (isolate CDC / Honduras)) (UniProt Q27743); assay: PfLDH activity inhibition – cell lysate, 3D7 strain, counter-screen for P. falciparum growth inhibition project (AID 2304);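 note: 0% = vehicle and 100% = reference inhibitor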; details: P. falciparum 3D7 crude extract, LDH APAD/NBT absorbance; at 2 µM; active compounds read high
[4] = inhibition of 3D7 malaria parasite growth – strain 3D7 (AID 2306);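 note: 0% = DMSO wells and 100% = chloroquine plus artemisinin control wells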; details: P. falciparum 3D7 erythrocytic growth, LDH absorbance, 72 h; at 2 µM; active compounds read high
[5] = target: Calcium-dependent protein kinase 1 (Plasmodium falciparum (isolate 3D7)) (UniProt P62344); assay: PfCDPK1 kinase inhibitors, biochemical, TCAMS library (AID 1159585; cut-off not given, nearly all actives have IC50 up to about 0.98 µM;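 note: inhibitors leave more ATP so luminescence rises with inhibition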); details: recombinant PfCDPK1, Kinase-Glo ATP depletion luminescence
[6] = target: Plasmodium falciparum protein kinase 6 (PK6, PF3D7_1337100) (UniProt Q8IDW1); assay: PfPK6 kinase inhibitors, biochemical, TCAMS library (AID 1159586); details: recombinant PfPK6, Kinase-Glo ATP depletion luminescence
[7] = target: Protein kinase 7 (PK7), Plasmodium falciparum 3D7 (PF3D7_0213400) (UniProt Q7YTF7); assay: inhibition of Plasmodium PK7 catalytic activity – biochemical, TCAMS antimalarial set, Kinase-Glo luminescence (AID 1159587); details: recombinant PfPK7, Kinase-Glo ATP depletion luminescence
[8] = target: Calcium-dependent protein kinase 4 (Plasmodium falciparum (isolate 3D7)) (UniProt Q8IBS5); assay: PfCDPK4 kinase inhibitors, biochemical, TCAMS library (AID 1159588; cut-off not given, nearly all actives have IC50 up to about 0.91 µM); details: recombinant PfCDPK4, Kinase-Glo ATP depletion luminescence
Calcium-dependent protein kinase 4 (Plasmodium falciparum (isolate 3D7)), sequence (Q8IBS5 whole entry, looked up): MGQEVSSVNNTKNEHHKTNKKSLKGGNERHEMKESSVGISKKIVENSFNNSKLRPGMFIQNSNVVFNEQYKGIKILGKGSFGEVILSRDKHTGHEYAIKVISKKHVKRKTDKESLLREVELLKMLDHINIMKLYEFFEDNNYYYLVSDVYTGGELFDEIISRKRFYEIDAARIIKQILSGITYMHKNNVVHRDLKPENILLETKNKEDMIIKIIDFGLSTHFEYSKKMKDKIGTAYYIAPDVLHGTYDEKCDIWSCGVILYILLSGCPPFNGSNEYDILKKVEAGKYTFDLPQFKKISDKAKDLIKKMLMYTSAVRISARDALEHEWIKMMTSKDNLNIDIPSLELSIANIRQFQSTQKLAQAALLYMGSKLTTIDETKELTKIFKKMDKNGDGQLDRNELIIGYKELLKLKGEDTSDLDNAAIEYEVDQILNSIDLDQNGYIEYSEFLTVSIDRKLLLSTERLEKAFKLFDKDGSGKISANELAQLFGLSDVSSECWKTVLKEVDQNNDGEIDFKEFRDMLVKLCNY

Plasmodium falciparum protein kinase 6 (PK6, PF3D7_1337100), sequence (Q8IDW1 1-305): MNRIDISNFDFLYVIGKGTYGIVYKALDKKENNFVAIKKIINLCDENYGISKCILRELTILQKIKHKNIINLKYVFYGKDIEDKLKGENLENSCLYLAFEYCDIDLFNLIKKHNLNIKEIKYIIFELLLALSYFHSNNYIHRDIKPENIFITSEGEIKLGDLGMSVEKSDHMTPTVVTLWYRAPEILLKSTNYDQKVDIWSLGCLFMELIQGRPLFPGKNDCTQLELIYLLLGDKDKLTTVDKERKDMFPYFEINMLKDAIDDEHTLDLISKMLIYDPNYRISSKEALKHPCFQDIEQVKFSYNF
Calcium-dependent protein kinase 1 (Plasmodium falciparum (isolate 3D7)), sequence (P62344 whole entry, looked up): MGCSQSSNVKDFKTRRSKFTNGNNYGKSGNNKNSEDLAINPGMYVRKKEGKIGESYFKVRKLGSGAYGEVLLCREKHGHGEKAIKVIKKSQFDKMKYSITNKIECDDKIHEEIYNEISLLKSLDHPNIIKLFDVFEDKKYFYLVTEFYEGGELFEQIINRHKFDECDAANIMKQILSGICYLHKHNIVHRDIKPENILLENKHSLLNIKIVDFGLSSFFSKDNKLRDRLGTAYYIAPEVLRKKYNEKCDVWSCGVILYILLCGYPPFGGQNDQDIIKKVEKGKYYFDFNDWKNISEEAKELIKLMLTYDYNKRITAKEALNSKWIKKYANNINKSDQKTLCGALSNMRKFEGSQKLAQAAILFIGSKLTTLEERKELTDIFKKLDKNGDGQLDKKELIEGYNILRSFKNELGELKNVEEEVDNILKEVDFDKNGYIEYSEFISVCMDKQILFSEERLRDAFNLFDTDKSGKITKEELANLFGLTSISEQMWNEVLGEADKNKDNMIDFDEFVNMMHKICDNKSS
L-lactate dehydrogenase (Plasmodium falciparum (isolate CDC / Honduras)), sequence (Q27743 whole entry, looked up): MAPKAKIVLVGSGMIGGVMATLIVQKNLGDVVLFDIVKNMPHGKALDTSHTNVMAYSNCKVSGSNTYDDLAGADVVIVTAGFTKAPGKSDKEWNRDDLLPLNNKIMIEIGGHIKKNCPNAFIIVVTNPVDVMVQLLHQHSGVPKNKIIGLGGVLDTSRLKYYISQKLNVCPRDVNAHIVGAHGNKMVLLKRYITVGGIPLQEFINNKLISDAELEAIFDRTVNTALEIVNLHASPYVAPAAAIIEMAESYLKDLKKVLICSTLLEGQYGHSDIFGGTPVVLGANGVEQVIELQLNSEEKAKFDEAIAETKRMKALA
Protein kinase 7 (PK7), Plasmodium falciparum 3D7 (PF3D7_0213400), sequence (Q7YTF7 1-343): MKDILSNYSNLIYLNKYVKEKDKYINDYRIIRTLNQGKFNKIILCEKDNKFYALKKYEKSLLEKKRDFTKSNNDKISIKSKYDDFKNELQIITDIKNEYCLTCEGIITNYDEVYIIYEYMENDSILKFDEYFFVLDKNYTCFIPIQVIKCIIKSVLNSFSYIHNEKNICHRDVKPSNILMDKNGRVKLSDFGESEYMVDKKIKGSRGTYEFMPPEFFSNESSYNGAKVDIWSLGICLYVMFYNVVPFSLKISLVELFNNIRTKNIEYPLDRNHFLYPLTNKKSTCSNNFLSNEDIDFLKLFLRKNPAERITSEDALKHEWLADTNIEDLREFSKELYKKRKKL

| SMILES | growth inhibition [1] | inhibition [2] | inhibition [3] [%] | growth inhibition [4] | outcome [5] | outcome [6] | outcome [7] | outcome [8] |
| --- | --- | --- | --- | --- | --- | --- | --- | --- |
| CC(CCc1ccccc1)NCC(O)c1cccc(C(F)(F)F)c1 (configuration not stated) | 98% (active) | 18% | 4 | 99% (active) | inactive | inactive | inactive | inactive |
| CCNc1cc(C(=O)N[C@@H](Cc2ccccc2)[C@H](O)CN[C@H]2C[C@@H]3CC[C@H]2C3)cc(N2CCCCS2(=O)=O)c1 | 73% (active) | -4% | 1 | 99% (active) | inactive | inactive | inactive | inactive |
| COc1cc2nc(NCCc3cccc(Cl)c3)nc(NCc3ccccc3)c2cc1OC | 101% (active) | 97% (active) | 0 | 101% (active) | inactive | inactive | inactive | inactive |
| Clc1ccc(OCCC2CCN(CCCCCCCN3CCC(CCOc4ccc(Cl)c(Cl)c4)CC3)CC2)cc1Cl | 82% (active) | 100% (active) | -5 | 99% (active) | inactive | inactive | inactive | inactive |
| CC(C)(C)C(=O)Nc1ccc(N2CCN(C(c3ccccc3)c3ccccc3)CC2)c(Cl)c1 | 94% (active) | -13% | 0 | 92% (active) | inactive | inactive | inactive | inactive |
| O=C(/C=C/c1ccc(Cl)c(Cl)c1)NCCCCCN1CCCN(C(=O)Nc2ccc(F)c(Cl)c2)CC1 | 0% | 31% | 1 | 95% (active) | inactive | inactive | inactive | inactive |
| COc1ccc2c(NN=Cc3ccccc3Cl)cc(C)nc2c1 | 99% (active) | 5% | 2 | 101% (active) | inactive | inactive | inactive | inactive |
| CC(C)(C)c1ccc(CN2CCC(NC(=O)c3ccc(-c4cccc(C(F)(F)F)c4)s3)CC2)cc1 | 96% (active) | 97% (active) | -5 | 100% (active) | inactive | inactive | inactive | inactive |
| CN(C)c1ccc(CN2CCCCC(NC(=O)c3cc(-c4ccccc4F)cs3)C2)cc1 (configuration not stated) | 28% | 13% | 5 | 100% (active) | inactive | inactive | inactive | inactive |
| CC(Oc1ccc(Cl)cc1Cl)c1nc(-c2ccc(NC(=O)c3ccco3)cc2)no1 (configuration not stated) | 82% (active) | 7% | 0 | 92% (active) | inactive | inactive | inactive | inactive |
| COc1cc(F)c2ncc(Cl)c(CCN3CCC(NCc4ccc5c(n4)NC(=O)CS5)CC3)c2c1 | 41% | 18% | 3 | 99% (active) | inactive | inactive | inactive | inactive |
| Cc1ncccc1C(=O)Nc1cccc(-c2cccc(-c3nc4c(C)cccc4[nH]3)c2)c1 | 69% (active) | 6% | 4 | 93% (active) | inactive | inactive | inactive | inactive |
| Fc1ccccc1CNc1ncc(-c2ccsc2)c(-c2nccs2)n1 | 71% (active) | 11% | -6 | 86% (active) | inactive | inactive | inactive | inactive |
| COc1ccc(C2C(C(=O)Nc3cc(OC)c(OC)c(OC)c3)c3cc(OC)c(OC)cc3C(=O)N2C)cc1 (configuration not stated) | 100% (active) | 9% | 2 | 98% (active) | inactive | inactive | inactive | inactive |
| CNC(=O)NC1CCN(Cc2c(-c3cccs3)nc3ccccc3c2C(=O)N[C@@H](C)C2CCCCC2)CC1 | 97% (active) | 5% | 1 | 99% (active) | inactive | inactive | inactive | inactive |
| O=C(NC(c1ccc(Cl)cc1)c1ccc2cccnc2c1O)c1ccccc1 (configuration not stated) | 80% (active) | 44% | -2 | 87% (active) | inactive | inactive | inactive | inactive |
| COC(=O)C(=O)c1c(-c2ccccc2)c(-c2ccc(OC)c(OC)c2)c2c3cc(OC)c(OC)cc3ccn12 | 89% (active) | 2% | -1 | 97% (active) | inactive | inactive | inactive | inactive |
| CCc1ccc(C2CCN(CCCCNC(=O)c3ccc(NC(=O)c4ccc(Cl)cc4)cc3)CC2)c(OCCO)c1 | 100% (active) | 94% (active) | -3 | 98% (active) | inactive | inactive | inactive | inactive |
| CCOC(=O)c1cnc2c(OC)cc(OC)c(Cl)c2c1Nc1cccc(C)c1 | 20% | 0% | -2 | 95% (active) | inactive | inactive | inactive | inactive |
